Data on 1 sequence can be found in PMC7862700, “An all-to-all approach to the identification of sequence-specific readers for epigenetic DNA modifications on cytosine”.

What all share (assay): DAPPL (digital affinity profiling via proximity ligation, sequencing); 10 mM Tris-HCl pH 7.5, 50 mM NaCl, 1 mM DTT, 4% glycerol, room temperature, 30 min; GST-TFs on glutathione beads, 16-mer random dsDNA library, 0.1% formaldehyde crosslink after washing; high values mean tight binding
One test addresses T1, FLI1 (Homo sapiens, UniProt Q01543 1-452).
T1 sequence: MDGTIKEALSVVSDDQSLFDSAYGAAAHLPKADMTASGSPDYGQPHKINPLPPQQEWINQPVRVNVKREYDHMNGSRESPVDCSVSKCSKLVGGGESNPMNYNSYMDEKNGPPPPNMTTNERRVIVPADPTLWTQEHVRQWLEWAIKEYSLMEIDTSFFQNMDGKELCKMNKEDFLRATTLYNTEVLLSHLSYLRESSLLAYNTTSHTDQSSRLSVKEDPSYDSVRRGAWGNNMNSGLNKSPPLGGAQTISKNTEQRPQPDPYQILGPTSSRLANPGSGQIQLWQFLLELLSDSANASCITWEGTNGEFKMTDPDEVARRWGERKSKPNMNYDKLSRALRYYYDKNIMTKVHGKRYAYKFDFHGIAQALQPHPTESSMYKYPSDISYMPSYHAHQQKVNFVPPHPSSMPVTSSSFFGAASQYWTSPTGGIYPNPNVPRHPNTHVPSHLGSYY
The note with it: protein: recombinant; tags: N-terminal GST; dsDNA, one strand shown. An outline of the steps:
(§1)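 After expression in yeast as GST fusions, human transcription factors were bound to glutathione beads, DNA-barcoded and mixed with a tag-only sample. The pools were incubated with 200 nmole of a 16-mer random double-stranded DNA library in Tris/NaCl/DTT/glycerol buffer (30 min, room temperature), washed and crosslinked with 0.1% formaldehyde. Proximity ligation with BsaI/T4 ligase ran for 1 h at 37 °C, before PCR amplification and sequencing on an Illumina NextSeq500. Binding signal is a hexamer's read frequency for a factor divided by its frequency for the tag-only sample.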

A further test concerns the target T2, ELK1 (Homo sapiens, UniProt P19419 1-428).
T2 sequence: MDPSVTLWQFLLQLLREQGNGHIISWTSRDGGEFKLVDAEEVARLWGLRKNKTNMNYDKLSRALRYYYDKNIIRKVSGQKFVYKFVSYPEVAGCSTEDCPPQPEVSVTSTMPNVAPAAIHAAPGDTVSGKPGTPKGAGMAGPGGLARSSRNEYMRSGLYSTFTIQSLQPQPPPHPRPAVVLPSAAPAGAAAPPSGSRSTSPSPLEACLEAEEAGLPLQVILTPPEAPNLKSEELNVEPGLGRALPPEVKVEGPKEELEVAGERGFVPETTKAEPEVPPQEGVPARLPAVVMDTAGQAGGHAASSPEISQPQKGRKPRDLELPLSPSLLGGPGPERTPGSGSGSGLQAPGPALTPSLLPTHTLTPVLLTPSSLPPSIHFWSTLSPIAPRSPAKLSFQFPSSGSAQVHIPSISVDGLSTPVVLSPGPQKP
The note with it: protein: recombinant; tags: N-terminal GST; dsDNA, one strand shown. An outline of the steps: as §1

A further test deals with T3, GABPA (Homo sapiens, UniProt Q06546 1-454).
T3 sequence: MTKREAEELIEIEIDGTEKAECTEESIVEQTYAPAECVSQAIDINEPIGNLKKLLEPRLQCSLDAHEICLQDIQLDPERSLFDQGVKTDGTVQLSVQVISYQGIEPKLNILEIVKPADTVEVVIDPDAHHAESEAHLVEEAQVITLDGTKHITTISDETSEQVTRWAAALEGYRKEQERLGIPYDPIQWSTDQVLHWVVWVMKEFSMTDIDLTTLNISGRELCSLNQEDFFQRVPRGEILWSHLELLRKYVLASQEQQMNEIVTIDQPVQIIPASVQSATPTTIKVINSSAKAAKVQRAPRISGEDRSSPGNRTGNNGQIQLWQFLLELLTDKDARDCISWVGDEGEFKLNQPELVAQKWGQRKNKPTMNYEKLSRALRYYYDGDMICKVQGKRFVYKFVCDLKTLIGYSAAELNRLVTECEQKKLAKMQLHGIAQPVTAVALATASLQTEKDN
Particulars: protein: recombinant; tags: N-terminal GST; dsDNA, one strand shown. An outline of the steps:
as §1

A further test deals with T4, ERG (Homo sapiens, UniProt P11308 1-479).
T4 sequence: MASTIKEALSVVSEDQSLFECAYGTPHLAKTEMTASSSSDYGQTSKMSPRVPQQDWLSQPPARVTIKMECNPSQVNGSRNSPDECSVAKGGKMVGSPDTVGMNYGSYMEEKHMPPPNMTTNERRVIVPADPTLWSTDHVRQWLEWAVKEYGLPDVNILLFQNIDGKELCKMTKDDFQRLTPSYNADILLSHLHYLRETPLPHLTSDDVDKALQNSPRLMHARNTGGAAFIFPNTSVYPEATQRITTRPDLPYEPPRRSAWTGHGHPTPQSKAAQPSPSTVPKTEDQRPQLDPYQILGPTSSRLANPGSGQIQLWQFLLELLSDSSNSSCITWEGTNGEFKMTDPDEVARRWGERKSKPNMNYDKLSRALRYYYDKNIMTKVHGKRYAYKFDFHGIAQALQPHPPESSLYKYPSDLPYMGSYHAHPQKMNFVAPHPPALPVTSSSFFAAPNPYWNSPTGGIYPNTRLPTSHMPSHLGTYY
Particulars: protein: recombinant; tags: N-terminal GST; dsDNA, one strand shown. An outline of the steps: as §1

The target in the next test is ELF1 (Homo sapiens, UniProt P32519 1-619). Particulars: protein: recombinant; tags: N-terminal GST; dsDNA, one strand shown. In short, it runs like this: as §1
Sequence of ELF1 (P32519 whole entry): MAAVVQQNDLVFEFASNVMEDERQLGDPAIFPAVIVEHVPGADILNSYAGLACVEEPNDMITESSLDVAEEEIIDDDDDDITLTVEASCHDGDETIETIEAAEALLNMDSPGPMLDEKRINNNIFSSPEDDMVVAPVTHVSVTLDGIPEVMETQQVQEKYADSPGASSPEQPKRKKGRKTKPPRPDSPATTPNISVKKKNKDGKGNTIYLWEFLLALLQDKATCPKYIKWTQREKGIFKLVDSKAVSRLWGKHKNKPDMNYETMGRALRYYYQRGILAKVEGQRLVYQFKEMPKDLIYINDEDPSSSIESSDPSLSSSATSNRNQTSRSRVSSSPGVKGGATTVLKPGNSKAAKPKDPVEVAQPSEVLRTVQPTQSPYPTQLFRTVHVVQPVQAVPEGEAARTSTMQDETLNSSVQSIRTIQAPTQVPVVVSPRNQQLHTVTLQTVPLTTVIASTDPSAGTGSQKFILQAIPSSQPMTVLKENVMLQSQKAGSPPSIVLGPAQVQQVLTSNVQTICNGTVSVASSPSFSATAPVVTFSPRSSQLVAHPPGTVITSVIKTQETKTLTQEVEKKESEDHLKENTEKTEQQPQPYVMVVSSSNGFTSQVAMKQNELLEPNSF
For the next test, the target named is T5, EHF (Homo sapiens, UniProt Q9NZC4 1-300).
T5 sequence: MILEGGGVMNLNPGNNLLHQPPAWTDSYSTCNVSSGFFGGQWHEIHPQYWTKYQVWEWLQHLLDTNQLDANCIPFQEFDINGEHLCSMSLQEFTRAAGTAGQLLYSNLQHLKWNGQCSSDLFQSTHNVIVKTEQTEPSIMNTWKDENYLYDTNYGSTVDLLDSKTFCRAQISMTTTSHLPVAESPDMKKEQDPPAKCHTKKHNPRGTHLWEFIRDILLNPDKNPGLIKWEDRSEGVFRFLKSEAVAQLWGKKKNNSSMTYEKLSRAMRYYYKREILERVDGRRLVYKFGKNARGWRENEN
The note with it: protein: recombinant; tags: N-terminal GST; dsDNA, one strand shown. An outline of the steps: as §1

The target of another test is SPI1 (Homo sapiens, UniProt P17947 1-270). Particulars: protein: recombinant; tags: N-terminal GST; dsDNA, one strand shown. An outline of the steps:
as §1

The next test concerns the target SPIB (Homo sapiens, UniProt Q01892 1-262). Particulars: protein: recombinant; tags: N-terminal GST; dsDNA, one strand shown. An outline of the steps:
as §1

The target of a further test is T6, ELK3 (Homo sapiens, UniProt P41970 1-407).
T6 sequence: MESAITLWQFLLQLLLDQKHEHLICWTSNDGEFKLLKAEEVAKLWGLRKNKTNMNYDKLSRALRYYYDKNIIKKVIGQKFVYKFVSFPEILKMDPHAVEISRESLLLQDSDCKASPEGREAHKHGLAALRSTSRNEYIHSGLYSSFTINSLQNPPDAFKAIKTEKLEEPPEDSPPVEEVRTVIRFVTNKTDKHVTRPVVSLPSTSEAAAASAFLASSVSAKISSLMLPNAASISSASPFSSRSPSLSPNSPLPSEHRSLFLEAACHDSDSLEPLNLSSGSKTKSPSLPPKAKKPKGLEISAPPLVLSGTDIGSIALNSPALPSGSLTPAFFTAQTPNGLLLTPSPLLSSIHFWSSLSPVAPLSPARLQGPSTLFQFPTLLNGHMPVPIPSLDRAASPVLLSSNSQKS
The note with it: protein: recombinant; tags: N-terminal GST; dsDNA, one strand shown. An outline of the steps:
as §1

In a further test the target is T7, FEV (Homo sapiens, UniProt Q99581 1-238).
T7 sequence: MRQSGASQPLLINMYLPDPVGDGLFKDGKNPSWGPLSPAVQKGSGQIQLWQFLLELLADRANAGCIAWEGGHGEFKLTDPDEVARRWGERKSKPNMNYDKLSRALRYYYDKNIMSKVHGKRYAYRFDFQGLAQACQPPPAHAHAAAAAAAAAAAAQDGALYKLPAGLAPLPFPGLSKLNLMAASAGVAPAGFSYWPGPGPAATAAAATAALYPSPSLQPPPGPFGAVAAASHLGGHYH
The note with it: protein: recombinant; tags: N-terminal GST; dsDNA, one strand shown. In short, it runs like this: as §1

For the next test, the target named is ETV5 (Homo sapiens, UniProt P41161 1-510). Particulars: protein: recombinant; tags: N-terminal GST; dsDNA, one strand shown. An outline of the steps: as §1
Sequence of ETV5 (P41161 whole entry): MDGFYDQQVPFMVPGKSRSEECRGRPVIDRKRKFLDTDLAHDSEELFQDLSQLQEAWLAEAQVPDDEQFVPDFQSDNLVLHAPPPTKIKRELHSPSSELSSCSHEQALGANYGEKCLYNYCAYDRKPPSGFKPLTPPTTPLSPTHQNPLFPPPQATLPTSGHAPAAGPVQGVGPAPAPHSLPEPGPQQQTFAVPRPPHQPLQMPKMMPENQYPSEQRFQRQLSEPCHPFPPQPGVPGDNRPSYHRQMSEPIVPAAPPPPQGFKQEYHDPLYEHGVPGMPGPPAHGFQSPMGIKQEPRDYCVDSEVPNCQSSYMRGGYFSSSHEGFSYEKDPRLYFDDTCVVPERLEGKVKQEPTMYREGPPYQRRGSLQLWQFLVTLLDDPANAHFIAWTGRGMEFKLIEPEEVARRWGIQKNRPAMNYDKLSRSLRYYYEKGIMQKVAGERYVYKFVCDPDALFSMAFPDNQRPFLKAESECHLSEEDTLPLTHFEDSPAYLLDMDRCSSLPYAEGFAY
A further test addresses HSF1 (Homo sapiens, UniProt Q00613 1-529). Particulars: protein: recombinant; tags: N-terminal GST; chain copies: 3; dsDNA, one strand shown. In short, it runs like this:
as §1

A further test addresses T8, SPIC (Homo sapiens, UniProt Q8N5J4 1-248).
T8 sequence: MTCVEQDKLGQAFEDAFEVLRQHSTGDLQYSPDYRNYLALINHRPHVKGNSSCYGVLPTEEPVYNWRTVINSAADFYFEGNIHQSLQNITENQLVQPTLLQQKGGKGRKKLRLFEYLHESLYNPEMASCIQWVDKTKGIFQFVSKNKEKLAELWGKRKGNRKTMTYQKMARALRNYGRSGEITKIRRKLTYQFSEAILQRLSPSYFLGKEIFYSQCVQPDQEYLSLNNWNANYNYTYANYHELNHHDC
The note with it: protein: recombinant; tags: N-terminal GST; dsDNA, one strand shown. In short, it runs like this: as §1

The next test has as its target ELF4 (Homo sapiens, UniProt Q99607 1-663). The note with it: protein: recombinant; tags: N-terminal GST; dsDNA, one strand shown. An outline of the steps:
as §1

A further test deals with T9, ELK4 (Homo sapiens, UniProt P28324-2 1-405).
T9 sequence: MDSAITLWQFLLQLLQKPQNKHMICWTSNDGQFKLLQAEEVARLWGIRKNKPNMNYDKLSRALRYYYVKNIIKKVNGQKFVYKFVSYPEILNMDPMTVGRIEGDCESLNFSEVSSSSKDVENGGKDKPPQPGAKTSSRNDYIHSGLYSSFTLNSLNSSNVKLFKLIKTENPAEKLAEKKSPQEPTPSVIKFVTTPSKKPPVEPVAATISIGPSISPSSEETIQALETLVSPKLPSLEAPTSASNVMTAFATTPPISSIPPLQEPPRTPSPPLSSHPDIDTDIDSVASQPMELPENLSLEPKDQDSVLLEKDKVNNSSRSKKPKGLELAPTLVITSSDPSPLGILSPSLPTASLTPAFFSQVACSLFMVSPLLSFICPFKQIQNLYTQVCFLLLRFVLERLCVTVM
The note with it: protein: recombinant; tags: N-terminal GST; dsDNA, one strand shown. In short, it runs like this: as §1

The target in a further test is T10, ETV2 (Homo sapiens, UniProt O00321 1-342).
T10 sequence: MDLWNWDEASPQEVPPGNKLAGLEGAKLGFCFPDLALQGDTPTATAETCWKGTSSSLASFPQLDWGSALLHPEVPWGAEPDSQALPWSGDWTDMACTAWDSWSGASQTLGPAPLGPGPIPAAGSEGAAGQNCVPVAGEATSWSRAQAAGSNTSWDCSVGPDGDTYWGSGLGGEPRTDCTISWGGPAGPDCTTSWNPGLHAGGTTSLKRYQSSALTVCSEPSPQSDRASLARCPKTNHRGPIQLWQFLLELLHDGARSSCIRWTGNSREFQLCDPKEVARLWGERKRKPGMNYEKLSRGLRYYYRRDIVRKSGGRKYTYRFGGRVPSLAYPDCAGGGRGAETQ
The note with it: protein: recombinant; tags: N-terminal GST; dsDNA, one strand shown. In short, it runs like this: as §1

The next test addresses T11, ELF3 (Homo sapiens, UniProt P78545 1-371).
T11 sequence: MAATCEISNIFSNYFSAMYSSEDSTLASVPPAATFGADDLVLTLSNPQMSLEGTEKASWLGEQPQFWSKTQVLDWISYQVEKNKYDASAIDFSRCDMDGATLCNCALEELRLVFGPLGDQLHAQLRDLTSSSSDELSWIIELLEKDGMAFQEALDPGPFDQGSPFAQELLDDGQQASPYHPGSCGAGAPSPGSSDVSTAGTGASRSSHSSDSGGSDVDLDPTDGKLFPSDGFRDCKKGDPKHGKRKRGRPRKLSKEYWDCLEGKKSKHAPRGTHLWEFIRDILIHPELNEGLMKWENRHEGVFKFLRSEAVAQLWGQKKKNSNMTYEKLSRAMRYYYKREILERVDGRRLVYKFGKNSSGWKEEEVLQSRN
The note with it: protein: recombinant; tags: N-terminal GST; dsDNA, one strand shown. An outline of the steps:
as §1

A further test has as its target ETV1 (Homo sapiens, UniProt P50549 1-477). Particulars: protein: recombinant; tags: N-terminal GST; dsDNA, one strand shown. An outline of the steps:
as §1

Sequence of ELF4 (Q99607 whole entry): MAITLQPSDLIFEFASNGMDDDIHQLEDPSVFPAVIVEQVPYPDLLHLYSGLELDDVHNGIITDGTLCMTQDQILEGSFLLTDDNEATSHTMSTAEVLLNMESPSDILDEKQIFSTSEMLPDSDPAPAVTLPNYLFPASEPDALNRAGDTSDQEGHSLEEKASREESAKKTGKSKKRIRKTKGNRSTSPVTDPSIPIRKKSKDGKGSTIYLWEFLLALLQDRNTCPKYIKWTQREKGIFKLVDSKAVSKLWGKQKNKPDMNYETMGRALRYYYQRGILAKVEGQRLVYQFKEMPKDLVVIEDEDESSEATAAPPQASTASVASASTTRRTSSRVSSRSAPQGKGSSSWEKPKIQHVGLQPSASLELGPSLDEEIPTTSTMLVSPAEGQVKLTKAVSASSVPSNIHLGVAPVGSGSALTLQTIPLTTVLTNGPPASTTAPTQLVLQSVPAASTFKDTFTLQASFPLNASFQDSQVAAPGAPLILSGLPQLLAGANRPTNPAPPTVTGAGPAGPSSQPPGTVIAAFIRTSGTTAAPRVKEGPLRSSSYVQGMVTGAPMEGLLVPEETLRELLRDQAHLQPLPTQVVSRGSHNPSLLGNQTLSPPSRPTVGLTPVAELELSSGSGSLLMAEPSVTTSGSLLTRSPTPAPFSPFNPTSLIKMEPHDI
Sequence of SPIB (Q01892 whole entry): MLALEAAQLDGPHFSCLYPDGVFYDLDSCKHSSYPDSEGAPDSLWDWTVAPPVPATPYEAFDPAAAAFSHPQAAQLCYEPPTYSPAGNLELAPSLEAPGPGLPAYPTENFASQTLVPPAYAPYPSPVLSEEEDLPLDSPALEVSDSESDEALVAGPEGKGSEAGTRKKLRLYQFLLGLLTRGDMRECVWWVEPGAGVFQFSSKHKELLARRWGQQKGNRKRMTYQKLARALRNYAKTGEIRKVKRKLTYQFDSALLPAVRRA
Sequence of ETV1 (P50549 whole entry): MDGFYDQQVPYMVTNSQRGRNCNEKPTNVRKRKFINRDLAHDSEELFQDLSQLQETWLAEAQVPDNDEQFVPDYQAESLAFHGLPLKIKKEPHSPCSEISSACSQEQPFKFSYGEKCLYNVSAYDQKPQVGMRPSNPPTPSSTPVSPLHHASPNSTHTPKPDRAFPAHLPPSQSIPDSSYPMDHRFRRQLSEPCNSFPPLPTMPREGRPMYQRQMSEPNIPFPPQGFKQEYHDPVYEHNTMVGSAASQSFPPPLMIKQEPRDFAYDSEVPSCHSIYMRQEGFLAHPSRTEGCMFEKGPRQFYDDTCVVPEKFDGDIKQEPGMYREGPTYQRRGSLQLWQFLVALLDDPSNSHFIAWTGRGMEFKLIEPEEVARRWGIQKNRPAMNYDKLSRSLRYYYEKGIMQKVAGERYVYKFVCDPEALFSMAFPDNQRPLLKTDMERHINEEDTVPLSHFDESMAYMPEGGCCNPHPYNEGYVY
Sequence of HSF1 (Q00613 whole entry): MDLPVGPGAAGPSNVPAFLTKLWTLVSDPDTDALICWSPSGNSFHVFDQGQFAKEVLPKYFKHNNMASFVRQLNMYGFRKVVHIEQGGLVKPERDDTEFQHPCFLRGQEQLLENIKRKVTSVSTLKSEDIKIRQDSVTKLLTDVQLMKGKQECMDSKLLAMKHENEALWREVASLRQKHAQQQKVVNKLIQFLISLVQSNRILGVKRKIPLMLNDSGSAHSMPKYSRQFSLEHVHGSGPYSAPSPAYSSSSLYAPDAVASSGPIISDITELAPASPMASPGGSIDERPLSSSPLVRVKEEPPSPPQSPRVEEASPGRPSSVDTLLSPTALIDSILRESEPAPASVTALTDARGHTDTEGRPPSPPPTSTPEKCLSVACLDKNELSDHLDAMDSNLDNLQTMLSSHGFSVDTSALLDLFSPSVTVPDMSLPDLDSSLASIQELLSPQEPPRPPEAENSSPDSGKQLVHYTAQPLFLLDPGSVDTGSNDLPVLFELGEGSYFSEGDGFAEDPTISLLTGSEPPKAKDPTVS

On to GAACAC, for which the binding signal is 1.25 fold enrichment (6-mer frequency, TF over GST control) with FLI1; 1.19 fold enrichment (6-mer frequency, TF over GST control) with ELK1; 1.13 fold enrichment (6-mer frequency, TF over GST control) in the test with GABPA; 1.17 fold enrichment (6-mer frequency, TF over GST control) with ERG; 1.19 fold enrichment (6-mer frequency, TF over GST control) with ELF1; 1.12 fold enrichment (6-mer frequency, TF over GST control) with EHF. The binding signal in the test with SPI1 was 1.16 fold enrichment (6-mer frequency, TF over GST control); with SPIB, 1.2 fold enrichment (6-mer frequency, TF over GST control); with ELK3, 1.08 fold enrichment (6-mer frequency, TF over GST control); with FEV, 1.08 fold enrichment (6-mer frequency, TF over GST control); with ETV5 it was 1.08 fold enrichment (6-mer frequency, TF over GST control); with HSF1, 1.21 fold enrichment (6-mer frequency, TF over GST control). The binding signal with SPIC was 1.18 fold enrichment (6-mer frequency, TF over GST control); in the test with ELF4 it was 1.13 fold enrichment (6-mer frequency, TF over GST control); with ELK4, 1.17 fold enrichment (6-mer frequency, TF over GST control); in the test with ETV2, 1.33 fold enrichment (6-mer frequency, TF over GST control); with ELF3, 1.13 fold enrichment (6-mer frequency, TF over GST control); with ETV1 it was 1.18 fold enrichment (6-mer frequency, TF over GST control).
